From the supplement of paper PMC6555819

What was measured:
Experiment in all cases: PBM binding z-score (relative to random genomic background probes); higher = stronger binding; sequences stand for … in GC…GCGATTGACAGCGTAGAATGAAGG
[1] = system: RARb homodimer (NR concentration 270 nM)
Procedure, shortened: (§1)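 Each nuclear receptor dimer, without ligand, was incubated for 1 h on custom Agilent 4×180K protein-binding microarrays. Binding was detected with antibodies against each partner (one per run), and scanned fluorescence was regression-normalized. The binding z-scores are referenced to random human genomic background probes.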

[2] = system: RARg:RXRa (NR concentration 270 nM, RXRa partner concentration 90 nM)
Procedure, shortened: as §1

[3] = system: RARg homodimer (NR concentration 270 nM)
Procedure, shortened: as §1

[4] = system: RXRa DBDmut IVT, anti-RXR (DBD mutation: RXRa K156A/R161A, NR concentration 90 nM)
Procedure, shortened: as §1

[5] = system: RXRa homodimer (NR concentration 180 nM)
Procedure, shortened: as §1

[6] = system: THRa:RXRa (NR concentration 90 nM, RXRa partner concentration 90 nM)
Procedure, shortened: as §1

[7] = system: THRa homodimer (NR concentration 90 nM)
Procedure, shortened: as §1

[8] = system: VDR homodimer (NR concentration 270 nM)
Procedure, shortened: as §1

Sequence | PBM binding z-score [1] | PBM binding z-score [2] | PBM binding z-score [3] | PBM binding z-score [4] | PBM binding z-score [5] | PBM binding z-score [6] | PBM binding z-score [7] | PBM binding z-score [8]
TCTATTAGTTGATTAGCGCAACCGAAACAGCGGA | -0.343 | 0.177 | -0.0626 | 1.29 | 0.499 | 0.0464 | 0.16 | 0.523
ATCTCTAGTTAAAGTTCAGTGAAAGATCGATAGA | 2.53 | 1.88 | 2.04 | 1.84 | 1.22 | 0.988 | 0.202 | 2.47
CTACCAAGGTGAACAATGTCGTTGATTACTATTC | 1.24 | 0.711 | 0.812 | 0.62 | 0.563 | 2.04 | 1.01 | 0.118
CCAGACAGGTGAAAGGGAACTCAGTCTGGTACGC | 0.101 | 0.15 | 0.299 | -0.242 | 0.59 | 0.0918 | -0.374 | 0.0555
AGTCAAAGTCCATCTAGGTAACGTAAGATATGCT | 0.564 | 0.538 | 1.09 | 1.23 | -0.0358 | 1.14 | 0.0644 | 0.572
CCTAGTTGGTCATGAGGTCACACACCGGATATGA | 4.66 | 5.3 | 4.46 | 2 | 5.17 | 4.72 | 5.35 | 4.1
CGTCCAAGGTCACTGCTAGGTCAGTGAAAGCATT | 4.78 | 7.45 | 7.04 | 3.66 | 5.2 | 4.48 | 3.39 | 3
